# Laboratory results: paper PMC5540273 (PLoS ONE, 2017)
# Experiments:
# Conditions in all cases: concentration: 1 μM,replicates: in singlicate; n = 1
# [1] = tested on: AAK1
# [2] = tested on: ABL1-nonphosphorylated
# [3] = tested on: ABL1-phosphorylated
# [4] = tested on: ABL2
# [5] = tested on: ACVR1B
# [6] = tested on: ACVR1
# [7] = tested on: ACVR2A
# [8] = tested on: ACVR2B
# [9] = tested on: ACVRL1
# [10] = tested on: T1, ADCK3
# T1 construct: gene CABC1
# 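Further: KINOMEscan kinase panel screen.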
Structure (SMILES),%Inh [1],%Inh [2],%Inh [3],%Inh [4],%Inh [5],%Inh [6],%Inh [7],%Inh [8],%Inh [9],%Inh [10]
O=C1NCCc2[nH]c(-c3ccncc3)cc21,77%,31%,0%,0%,40%,14%,40%,70%,19%,33%
O=C(NCC1CC1)c1ccc(-c2cc(C(=O)NC3CC3)ccc2F)cc1 [GW810445],0%,0%,10%,3%,0%,0%,0%,6%,0%,0%
COc1cccc(CNC(=O)NC2CCN(c3ccnc(Nc4cc(OC)c(OC)c(OC)c4)n3)C2)c1 (centres unmarked) [GSK1379765],54%,0%,0%,20%,0%,0%,0%,14%,0%,24%
CC(C)S(=O)(=O)N1CCN(Cc2ccc3c(c2)nc(NC(=O)c2ccsc2)n3C[C@H](O)c2ccccc2)CC1 [GW635815],38%,0%,2%,22%,15%,0%,0%,0%,0%,0%
CN1CCN(CCCNc2nccc(-c3c(-c4ccc(F)cc4)nn4cc(C(N)=O)ccc34)n2)CC1 [GW622475],33%,10%,0%,17%,94.9%,90.6%,19%,45%,77%,96.7%
Cc1ccc(Nc2ccnc(Nc3ccc4c(c3)CS(=O)(=O)C4)n2)cc1O.Cl [GW579362],80%,99.3%,99.8%,99.3%,84%,99.5%,72%,95.6%,85%,8%
CCCC(=O)Nc1n[nH]c2ncccc12 [SB-601436],0%,24%,0%,0%,0%,5%,0%,0%,0%,0%
COc1cccc(C2=C(Nc3cccc(Cl)c3)C(=O)NC2=O)c1 [SB-341556],0%,0%,21%,8%,0%,65%,0%,0%,0%,24%
